# Experimental data taken from PubChem BioAssay (NCATS).
# Several values for one entry are separate records, joined by “and”; a condition that tells them apart may be missing. Identical values can stand only once. Results filed as inconclusive are left out. Activity calls are given as the source filed them. Calls follow the shape of the full dose curve.
# Assay: Primary qHTS to identify inhibitors of SARS-CoV-2 cell entry (AID 1645846); also: nearly all actives have a fitted effect of over 45% in size
# Settings: SARS-CoV-2 pseudovirus cell entry assay, luminescence; activity change, negative = inhibition: at 57.1 µM (top of the series) unless noted; series mostly up to 57.1 µM
# Description: Assay Provider: Wei Zheng, Ph.D.
# National Center for Advancing Translational Sciences, National Institute of Health, Rockville, MD.
# SARS-CoV-2 spike protein, within the viral envelope, mediates viral attachment and infection of host cells. The SARS-CoV-2 spike protein specifically binds to the host receptor ACE2 (Angiotensin-converting enzyme 2). This interaction promotes endocytosis of the viral particle, additional events lead to viral-host cell membrane fusion and release of the viral contents, allowing viral replication.
# While SARS-CoV-2 requires BSL-3 facilities for live virus work, pseudotyped partices (PP) that incorporate SARS-CoV-2 spike proteins without replication elements could facilitate studies on viral entry mechanisms in a BSL-2 setting. This PP cell entry assay could also enable screening of small molecule compound libraries in BSL-2 setting to identify inhibitors of SARS-CoV-2 cell entry.
# PROTOCOL TABLE (format as described by Inglese J, Shamu CE and Guy RK. 2007)
# SEQUENCE No. (e.g., 1, 2, 3, etc.); […] (e.g., Cells, Incubation, Reagent, etc.); VALUE and DESCRIPTION.
# 1. Cells. Seed 1500 HEK293-ACE2 cells (Expi293F with stable expression of human ACE2) in 2 uL/well media (DMEM, 10% FBS, 1x L-glutamine, 1x Pen/Strep, 1 ug/ml puromycin) in white 1536-well assay plates (Greiner #782073).
# 2. Incubation. Incubate at 37C with 5% CO2 overnight (~16 h).
# 3. Compounds. Dispense 23 nL/well compounds in DMSO via pin transfer.
# 4. Incubation. Incubate for 1 hr at 37C 5% CO2.
# 5. Reagent. Dispense 2 uL/well of SARS-CoV-2-S pseudotyped particles. [a] PPs are produced with murine leukemia virus pseudotyping. [b] SARS-CoV-2-S is Wuhan-Hu-1 sequence (BEI #NR-52420) with C-terminal 19 amino acid truncation.
# 6. Centrifuge. […]
# 7. Incubation. Incubate at for 48 hr at 37C 5% CO2
# 8. Centrifuge. Remove supernatant with gentle centrifugation using a Blue Washer (BlueCat Bio).
# 9. Reagent. Dispense 4 uL/well of Bright-Glo Luciferase detection reagent (Promega #E2620).
# 10. Incubation. Incubate for 5 min at room temperature.
# 11. Detection. Read luminescence signal (Viewlux plate reader, PerkinElmer). Data was normalized with wells containing SARS-CoV-2-S PP as 100%, and wells containing bald PP (no fusion protein) as 0%.
# Potency is read from the fitted curve at half-maximal effect.
Compound,outcome,"activity change, negative = inhibition",Potency
CCC(=O)O[C@H]1CC[C@H]2[C@@H]3CCC4=CC(=O)CC[C@]4(C)[C@H]3CC[C@]12C,inactive,,
Nc1ccc(N=Nc2ccccc2)c(N)n1,inactive,,
COCCc1ccc(OCC(O)CNC(C)C)cc1 (stereo unspecified),,-1.24%,
CCC(=O)c1ccc(O)cc1,inactive,,
C[N+]1(CC2COC(c3ccccc3)(C3CCCCC3)O2)CCCCC1 (stereo unspecified),,-2.6%,
NC(=O)CCCCC1CCSS1 (stereo unspecified),inactive,,
CCN(CC)CCOc1ccc(/C(=C(\Cl)c2ccccc2)c2ccccc2)cc1,,4.38%,
C[C@H]1C[C@H]2[C@@H]3CCC4=CC(=O)C=C[C@]4(C)[C@@]3(Cl)[C@@H](O)C[C@]2(C)[C@@]1(O)C(=O)CO,inactive,,
CC/C(=C(/CC)c1ccc(O)cc1)c1ccc(O)cc1,,,17.8 µM (active)
O=C(O)CCC(=O)OC[C@@H](NC(=O)C(Cl)Cl)[C@H](O)c1ccc([N+](=O)[O-])cc1,,-2.41%,
CC(C)c1cc2c(cc1S(=O)(=O)O)[C@@]1(C)CCC[C@@](C)(C(=O)O)[C@@H]1CC2,,-22.9%,
Cc1ccc(N(CC2=NCCN2)c2cccc(O)c2)cc1,,-6.91% and 2.72%,
O=C(OCc1ccccc1)c1ccc(O)cc1,inactive,,
O=C(O)CCC(=O)Nc1ccc(S(=O)(=O)Nc2nccs2)cc1,inactive,,
CC(C)C(=O)Nc1cccc(C2CN3CCSC3=N2)c1 (stereo unspecified),,-6.4%,
O=C(O)c1cccc(-c2noc(-c3ccccc3F)n2)c1,inactive,-78%,
CC(O)Cn1cnc2c1c(=O)n(C)c(=O)n2C (stereo unspecified),,0.504%,
c1ccc([C@H]2CN3CCSC3=N2)cc1,inactive,-16.1%,
COc1ccc2cc1Oc1ccc(cc1)C[C@H]1c3c(cc4c(c3Oc3cc5c(cc3OC)CCN(C)[C@@H]5C2)OCO4)CCN1C,,,7.94 µM (active)

Compound,outcome,"activity change, negative = inhibition",Potency
CC1(C)O[C@@H]2C[C@H]3[C@@H]4C[C@H](F)C5=CC(=O)CC[C@]5(C)[C@H]4[C@@H](O)C[C@]3(C)[C@]2(C(=O)CO)O1,inactive,,
C[C@H](N)[C@H](O)c1cccc(O)c1,,1.07%,
O=C(CCCN1CCN(c2ccccn2)CC1)c1ccc(F)cc1,,-24.8%,
CNC1CCCN(c2c(F)cc3c(=O)c(C(=O)O)cn(C4CC4)c3c2OC)C1 (stereo unspecified),,-27.9% and -16.1%,
CN1[C@@H]2CC[C@H]1CC(NC(=O)n1c(=O)[nH]c3ccccc31)C2 (stereo partly specified),inactive,,
O=C(OCC(O)CO)c1ccccc1Nc1ccnc2c(C(F)(F)F)cccc12 (stereo unspecified),inactive,,
OC[C@H]1O[C@@H](O[C@@H]2[C@@H](CO)O[C@](O)(CO)[C@H]2O)[C@H](O)[C@@H](O)[C@H]1O,inactive,-4.13%,
C[C@@H]1CC[C@H]2[C@@H](C)C(=O)O[C@@H]3O[C@@]4(C)CC[C@@H]1[C@]32OO4,,-32%,
C[C@@H]1O[C@@H](O[C@@H]2C=C3CC[C@@H]4[C@H](CC[C@]5(C)[C@@H](c6ccc(=O)oc6)CC[C@]45O)[C@@]3(C)CC2)[C@H](O)[C@H](O)[C@H]1O,,-97.4%,
CN1CCC(=C2c3ccccc3CC(=O)c3sccc32)CC1,,-26%,
CCN(CC)C(=O)Nc1ccc(OCC(O)CNC(C)(C)C)c(C(C)=O)c1 (stereo unspecified),,-2.7%,
COc1cccc2c1C(=O)c1c(O)c3c(c(O)c1C2=O)C[C@@](O)(C(C)=O)C[C@@H]3O[C@H]1C[C@H](N)[C@H](O)[C@H](C)O1,,-92.1% and -98%,
O=C(N[C@H]1N=C(c2ccccc2F)c2cccc3c2N(CC3)C1=O)c1cc2ccccc2[nH]1,,-28.2%,
COc1ccnc2c1CCCCC2S(=O)c1nc2ccccc2[nH]1 (stereo unspecified),,-18.8%,
CC1COC2(c3ccccc3Cl)c3cc(Cl)ccc3NC(=O)CN12 (stereo unspecified),inactive,,
O=C1OC(c2ccc(O)cc2)(c2ccc(O)cc2)c2ccccc21,inactive,,
CC(C(O)c1ccc(O)cc1)N1CCC(Cc2ccccc2)CC1 (stereo unspecified),,-24.3%,
C[C@H]1C[C@H]2[C@@H]3CCC4=CC(=O)C=C[C@]4(C)[C@H]3C(=O)C[C@]2(C)[C@@]1(O)C(=O)CO,inactive,4.44%,
